Inconclusive results are not listed. Active and inactive are the calls of the source. Calls come from the whole dose curve; as a rule, active = well fitted curve in the direction sought with a large enough effect; inconclusive = small, poorly fitted or top-dose-only effect, or another doubt; inactive = no such curve, though single readings can be large; an effect the other way counts as inactive or inconclusive.
What was measured:
[1] = U-118MG Cancer Cell Toxicity qHTS against the NCATS CANVASS Library (AID 1347351); for activity change, negative = cytotoxicity: series mostly up to about 38 µM; % is set by controls: 0 for no effect and ±100 for the full control effect
Method in brief: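 Bortezomib titration and single-dose wells served as plate controls. Test compounds, 11 points, acted on 1000 cells/well for 72 h at 37 degrees C; CellTiter-Glo luminescence quantified remaining viable cells.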

[2] = A2780 Cisplatin Sensitive Ovarian Cancer Cell Toxicity qHTS against the NCATS CANVASS Library (AID 1347353); note: nearly all actives have a fitted effect of over 60% in size
Method in brief: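 Seventy-two-hour exposure of cisplatin-sensitive A2780 ovarian cells to an 11-concentration qHTS series; cytotoxicity is inferred from loss of ATPLite luminescence. Bortezomib titration served as positive control.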

[3] = UWB1.289-WTBRCA1 Cancer Cell Toxicity qHTS against the NCATS CANVASS Library (AID 1347354); for activity change, negative = cytotoxicity: % is set by controls: 0 for no effect and ±100 for the full control effect
Method in brief: (§1)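 qHTS cytotoxicity: compounds tested in 11 concentrations on 1000 seeded cells per well over 72 h; bortezomib served as control; signal from CellTiter-Glo luminescence.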

[4] = HEK-293 Cancer Cell Toxicity qHTS against the NCATS CANVASS Library (AID 1347355); note: series mostly up to about 46 µM; nearly all actives have a fitted effect of over 65% in size
Method in brief: as §1

[5] = HPAF-II 24hr Apoptosis Induction qHTS against the NCATS CANVASS Library (AID 1347356); note: 0% is about no effect
Method in brief: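 Apoptosis induction in HPAF-II pancreatic cancer cells is measured as caspase-3/7 luminescence after a 24-hour exposure to compounds.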

[6] = system: NAD(P)H diaphorase (Clostridium kluyveri); assay: Diaphorse counterscreen qHTS: Assay Interference Panel against the NCATS CANVASS Library (AID 1347362); note: 0% is about no effect
Method in brief: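 Clostridium kluyveri diaphorase in PBS with 0.01% Tween-20 was preincubated 15 min at room temperature in the dark with compounds (11-point series). Resorufin fluorescence (ex 525/20, em 598/25) was read 5 min after adding resazurin/NADH.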

[7] = SDT Cancer Cell Toxicity qHTS against the NCATS CANVASS Library (AID 1347365); note: nearly all actives have a fitted effect of over 60% in size
Method in brief: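 Dispense 500 SDT cells per well; pin-transfer compounds; incubate 72 hr at 37C, 5% CO2, 95% RH; add CellTiterGlo and read luminescence.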

[8] = qHTS for ATAD5 Antagonist screened against the NCATS CANVASS Library (AID 1347370);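 note: HEK293T cells carrying an ATAD5 luciferase reporter co-treated with 10 µM 5-fluorouridine; series mostly up to about 46 µM; % is set by controls: 0 for no effect and ±100 for the full control effect; nearly all actives have a fitted effect of over 65% in size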
Method in brief: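 HEK293T cells with a stably integrated ATAD5-controlled luciferase reporter were exposed to compounds (11-pt) alongside 10 uM 5-fluorouridine as ATAD5 stabilizer for 16hr at 37C. Viability was read by CellTiter-Fluor fluorescence, then ATAD5 by luminescence.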

[9] = target: Nuclear receptor subfamily 1 group I member 3 (Homo sapiens) (UniProt Q14994); assay: qHTS for Constitutive Androstane Receptor (CAR) Antagonist screened against the NCATS CANVASS Library (AID 1347372);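 note: cells stimulated with 50 nM CITCO agonist so inhibition reflects antagonism; series mostly up to about 46 µM; % is set by controls: 0 for no effect and ±100 for the full control effect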
Method in brief: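 HepG2 cells stably carrying hCAR and a CYP2B6-2.2kb luciferase reporter were exposed to compounds plus 50 nM CITCO for 24hr at 37C. CAR activity was read by ONE-Glo luminescence, with viability measured first by CellTiter-Fluor.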

[10] = qHTS for Hypoxia signaling pathway (HIF-1) agonists against the NCATS CANVASS Library (AID 1347375); note: 0% is about no effect
Method in brief: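 Inducers of HIF-1 signaling were detected in ME-180 cells bearing an HRE-driven beta-lactamase reporter after 17 h compound exposure. Activity came from CCF4-AM FRET emission ratio (460/530 nm) in qHTS format.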

[11] = DH5-alpha competent E. coli microbial cell viability qHTS against the NCATS CANVASS Library (AID 1347377); conditions: outcome: dose series up to 46.1 µM unless noted
Method in brief: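 Cell viability of competent DH5-alpha E. coli is scored from ATP content by luminescence. Cells sit overnight at 37C with compound across an 11-point concentration series.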

[12] = qHTS for H2AX Agonists against the NCATS CANVASS Library (AID 1347378); note: 0% is about no effect
Method in brief: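 CHO-K1 cells were plated overnight at 37C, then exposed to compounds (concentration series, 0.76% DMSO final) for 3 hr at 37C. Lysates received Eu-cryptate anti-pH2AX (S139) and d2 anti-H2AX antibodies; after 24 hr at room temperature, TR-FRET 665/620 nm ratio was read.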

[13] = Cytotoxicity qHTS for assessment of Hepg2 cells membrane integrity screened against the NCATS CANVASS Library (AID 1347387)
Method in brief: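 Fluorescence proportional to lysed-cell number, from LDH leaking out of HepG2 cells exposed 5 hr at 37C to 0.59 nM - 46 uM compound (11-point qHTS), is measured after 10 min with CytoTox-ONE.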

[14] = qHTS for Activators of p53 Stress Response Pathway screened against the NCATS CANVASS Library (AID 1347388); note: 0% is about no effect
Method in brief: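 p53RE-bla HCT-116 cells (4000/well) were plated 5 h at 37C, exposed to compounds for 16 h at 37C over an 11-point concentration series, then loaded with CCF4 for 2 h at room temperature; 460/530 nm emission ratio read.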

[15] = Secretion counterscreen for inhibitors of the SERCaMP assay screened against the NCATS CANVASS Library (AID 1347390);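 note: light from luciferase secreted into medium read as a measure of general secretion; series mostly up to about 77 µM; % is set by controls: 0 for no effect and ±100 for the full control effect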
Method in brief: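 SH-SY5Y cells expressing constitutively secreted GLuc, 1000 cells/well, attached 4 h at 37C, then exposed to compounds (0.001 - 77 uM, 11-pnt series) for 20 h. Coelenterazine added; luminescence read to flag secretory-pathway interferers.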

[16] = qHTS for activators of dead-cell proteases activity screened against the NCATS CANVASS Library (AID 1347392);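 note: luminescence from protease leaking out of membrane-damaged cells cleaving impermeant substrate; 0% is about no effect; rising signal means more cytotoxicity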
Method in brief: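 HepG2 cells (2000/well) attached 18 h at 37C, then exposed 5 h to compounds (11-point qHTS). Dead-cell protease activity read as luminescence from cell-impermeant AAF-aminoluciferin substrate after 15 min at room temperature.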

[17] = qHTS for inhibitors of ER calcium dysfunction: SERCaMP assay screened against the NCATS CANVASS Library (AID 1347393);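 note: series mostly up to about 77 µM; % is set by controls: 0 for no effect and ±100 for the full control effect; lower secreted reporter signal means inhibitor of ER calcium depletion; nearly all actives have a fitted effect of over 40% in size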
Method in brief: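 qHTS in SH-SY5Y reporter cells: 16 h compound pretreatment, 4 h thapsigargin, then secreted Gaussia luciferase measured by luminescence.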

[18] = Redox Reaction Profiling qHTS: Assay Interference Panel against the NCATS CANVASS Library (AID 1347401);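 note: 100% = activation by 2 µM chloranil control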
Method in brief: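 Resazurin (5 uM) conversion to resorufin measured with 200 uM DTT in 50 mM HEPES pH 7.3, 50 mM NaCl. Compounds tested in 11-point qHTS series. Fluorescence (ex 525/em 598 nm) read before and after 15 min dark incubation.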

[19] = KB-8-5-11 Cancer Cell Toxicity qHTS against the NCATS CANVASS Library (AID 1347364); note: nearly all actives have a fitted effect of over 75% in size
Method in brief: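 Natural products were titrated in 11 points onto KB-8-5-11 cells, 500 per well, and cytotoxicity was scored from CellTiter-Glo luminescence after 72 hr culture.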

[20] = qHTS assay for small molecule disruptors of mitochondrial membrane potential screened against the NCATS CANVASS Library (AID 1347389); note: series mostly up to about 46 µM; % is set by controls: 0 for no effect and ±100 for the full control effect; nearly all actives have a fitted effect of over 60% in size
Method in brief: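 Compounds tested in 11-point qHTS series on HepG2 cells for 1 hr; membrane-potential dye added for 30 min at 37C. Lower red-to-green ratio indicates loss of potential.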

Nuclear receptor subfamily 1 group I member 3 (Homo sapiens), sequence (Q14994 whole entry, looked up): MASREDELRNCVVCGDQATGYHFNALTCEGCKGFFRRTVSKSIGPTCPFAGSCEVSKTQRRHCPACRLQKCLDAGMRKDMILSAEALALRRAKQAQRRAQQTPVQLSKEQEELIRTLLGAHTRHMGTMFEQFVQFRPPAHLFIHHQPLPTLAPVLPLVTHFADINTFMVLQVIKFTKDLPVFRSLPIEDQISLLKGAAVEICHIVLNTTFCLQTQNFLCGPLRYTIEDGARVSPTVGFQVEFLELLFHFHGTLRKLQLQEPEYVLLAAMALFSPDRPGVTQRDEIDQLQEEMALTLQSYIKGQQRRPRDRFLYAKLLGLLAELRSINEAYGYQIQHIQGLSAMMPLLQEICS

COc1ccc2oc3c(OC)c(OC)c(OC)c(OC)c3c(=O)c2c1
inactive: activity change, negative = cytotoxicity [1] 3.45% [at 7.64 µM] | outcome [2] inactive [at 9.19 µM] | activity change, negative = cytotoxicity [3] 9.39% [at 7.64 µM] | activity change, negative = cytotoxicity [4] -6.97% [at 9.19 µM] | caspase activation [5] 1.51% [at 9.19 µM] | activity change, negative = inhibition [6] -18.3% [at 11.5 µM] | activity change, negative = cytotoxicity [7] -18.8% [at 9.19 µM] | activity change, negative = inhibition [8] -20.5% [at 9.19 µM] | activity change, negative = inhibition [9] 22.2% [at 9.19 µM] | activation [10] 1.59% [at 7.64 µM] | outcome [11] inactive [at 9.19 µM] | activation [12] -1.65% [at 15.3 µM] | cytotoxicity (LDH release) [13] -0.617 [at 9.19 µM] | activation [14] -1.1% [at 9.19 µM] | activity change, negative = inhibition [15] -3.74% [at 15.3 µM] | activation (cytotoxicity) [16] -1.14% [at 9.19 µM] | activity change, negative = inhibition [17] -15.7% [at 15.3 µM] | activation (redox signal) [18] -9.99% [at 11.4 µM]

C[C@@H]1C(=O)[C@]23CC[C@H]1C[C@]21O[C@H]2C(C)(C)C=CC(=O)[C@@]23COC1=O
inactive: Potency [1] | Potency [2] | Potency [3] | Potency [4] | outcome [5] | Potency [6] | Potency [19] | Potency [7] | Potency [8] | Potency [9] | Potency [10] | outcome [11] | Potency [12] | outcome [13] | Potency [14] | Potency [20] | Potency [15] | Potency [16] | Potency [18]

C[C@@H](CCC[C@]1(C)C(=O)C=C[C@]23C[C@H]4C[C@H](O[C@@]4(C)C2)C31)C(=O)N[C@@H](CO)C(=O)O (some centres not stated)
inactive: Potency [1] | Potency [2] | Potency [3] | Potency [4] | outcome [5] | Potency [6] | Potency [19] | Potency [7] | Potency [8] | Potency [9] | Potency [10] | outcome [11] | Potency [12] | outcome [13] | Potency [14] | Potency [20] | Potency [15] | Potency [16] | Potency [17] | Potency [18]

O=Cc1ccc2n1C[C@@]1(OC2)O[C@H](CO)[C@@H](O)[C@@H]1O
inactive: Potency [1] | Potency [2] | Potency [3] | Potency [4] | outcome [5] | Potency [6] | Potency [19] | Potency [7] | Potency [8] | Potency [9] | Potency [10] | outcome [11] | Potency [12] | outcome [13] | Potency [14] | Potency [20] | Potency [15] | Potency [16] | Potency [17] | Potency [18]

CC1C(=O)C23CCC1C[C@@]21O[C@H]2C(C)(C)C=CC(=O)[C@@]23COC1=O (some centres not stated)
inactive: Potency [1] | Potency [2] | Potency [3] | Potency [4] | outcome [5] | Potency [6] | Potency [19] | Potency [7] | Potency [8] | Potency [9] | Potency [10] | outcome [11] | Potency [12] | outcome [13] | Potency [14] | Potency [20] | Potency [15] | Potency [16] | Potency [17] | Potency [18]

— PubChem BioAssay (NCATS)
